We go through eight compounds from PubChem BioAssay (NCATS).

The structures appear in SMILES notation. Results filed as inconclusive are left out. Activity calls are given as the source filed them. Unless noted, the call rests on the fitted dose curve; in most records, active means well fitted curve in either direction with a large enough effect (not every such curve was filed as active); inconclusive means small, poorly fitted or top-dose-only effect, or another doubt; inactive means flat fitted curve, though single readings scatter.

For assay [1], the target named is Lysosomal acid glucosylceramidase (Homo sapiens) (UniProt P04062). Put plainly: Glucocerebrosidase-p2 (AID 348; in the data active means potency below about 10 µM; further: potency means the concentration at half of the fitted maximal effect). The settings on record: purified GBA, blue fluorogenic substrate, 40 min. Summed up:
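Compounds titrated from 0.6 nM upwards against 0.2 nM enzyme in pH 5.9 citric acid/KH2PO4, taurocholate, tween-20; blue fluorogenic substrate 80 uM, 40 min room temperature, stopped and read Ex 365/Em 440 for AC50.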

The nature of assay [2]: AP1 Signaling Pathway (AID 357).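 Further: ME-180 reporter cells stimulated with EGF at its EC50 level; on the % scale 0 is the no-effect control and ±100 the full control effect.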 As to conditions: ME-180 AP-1-bla reporter, EGF-induced, beta-lactamase ratio, 5 h; at 7.69 µM (top of the series) unless noted. In a few lines: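 Titration-series screen for positive or negative modulators of EC50 EGF-induced signaling in ME-180 cells carrying an AP-1-driven beta-lactamase reporter. After 5 hours at 37 degrees Celsius, CCF4 460nm/530nm emission ratio gave %Activity; AC50 values derived.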

In assay [3] the target is Cytochrome P450 1A2 (Homo sapiens) (UniProt P05177). Put plainly: p450-cyp1a2 (AID 410; calls by dose curve; further: potency means the concentration at half of the fitted maximal effect;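 on activity change, negative = inhibition: -100% = full effect of reference inhibitor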). As to conditions: recombinant CYP1A2, luciferin-ME demethylation, luminescence; series mostly up to 57 µM. Summed up: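 Luminescent readout of luciferin formed from Luciferin-ME by human CYP1A2; data normalized against complete inhibition by 57 uM furafylline. Enzyme 20nM, substrate 100uM at Km, 100mM KPO4 buffer, 60 min reaction at room temperature.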

Assay [4] in a line: Stat Signaling Pathway (AID 446).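 Further: ME-180 cervical cancer cells given 40 pM IL-6 alongside compound; SIE-controlled beta-lactamase reporter measured as 460/530 nm FRET emission ratio; on the % scale 0 is the no-effect control and ±100 the full control effect.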 The settings on record: ME-180 (cervical carcinoma) SIE beta-lactamase reporter, IL-6 stimulated, 5 h; at 7.69 µM (top of the series) unless noted. Summed up: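 IL-6/STAT signaling read in ME-180 cells via an SIE beta-lactamase reporter. Stimulus was 40 pM IL-6 (its AC50) for 5 hrs, so both activation and inhibition register.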
The target in assay [5] is Glucocorticoid receptor (Homo sapiens) (UniProt P04150). The assay can be described thus: GR-EFC Redistribution (AID 451; calls by dose curve; further: potency means the concentration at half of the fitted maximal effect). As to conditions: CHO-K1 GR-EFC translocation, beta-gal luminescence, 2 h. In a few lines:
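Translocation of GR-ED fusion to nuclear EA restores b-gal, read by luminescence after 1 h room-temperature detection. Engineered CHO-K1 biosensor cells, 1,000/well, exposed 2 h at 37 C to titrations up to 46 uM final.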

Assay [6] concerns the target Mitogen-activated protein kinase 10 (Mus musculus) (UniProt Q61831). The assay can be described thus: JNK3 AlphaScreen Assay (AID 530).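 Further: kinase came from lysate of stimulated human HepG2 cells; signal reports phosphorylation of biotinylated GST-cJun 1-79 at Ser73 with 10 µM ATP; on the % scale 0 is the no-effect control and ±100 the full control effect.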 As to conditions: JNK3 lysate, c-Jun phosphorylation; series mostly up to 57.1 µM. Summed up:
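Compound titrations were preincubated 15 minutes at room temperature with substrate, antibody and pre-activated JNK3-containing HepG2 lysate. Reactions were started with 10 uM ATP and stopped with EDTA-containing bead buffer for AlphaScreen detection.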
(In general: Alpha assays give light when donor and acceptor beads are brought close together.)

Assay [7] deals with 3',5'-cyclic-AMP phosphodiesterase 4B (Homo sapiens) (UniProt Q07343). Put plainly: qHTS Assay for Inhibitors of PDE-IV (AID 607; active means well fitted activation curve with a large enough effect in the main read-out, with a control signal flat, not every such curve was filed as active; further: % of control where 0% means no effect). As to conditions: HEK293 ACTOne CNG channel cells, membrane potential fluorescence; series mostly up to 22.9 µM. In a few lines:
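Live HEK293 cells with a modified cyclic nucleotide-gated (CNG) channel report intracellular cAMP via membrane-potential dye fluorescence (ex 535/em 590 nm). Endogenous PDE-IV was targeted. Compounds were tested at up to 22.9 uM final; RO 20-1724 100 uM served as control.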
In general terms: In qHTS, concentration-response curves come from the screen itself.

Assay [8] can be described thus: qHTS Assay for Lipid Storage Modulators (AID 1519; calls by dose curve). As to conditions: Drosophila S3 cells, BODIPY lipid droplet/cell ratio, laser cytometry, cells loaded with oleic acid; for activity change, negative = inhibition: at 57.5 µM (top of the series). Summed up: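 Cells seeded at 5,000 per well were treated with compounds over a concentration series and loaded with oleic acid (400 uM, as added). Lipid droplet fluorescence (488 nm excitation, 500-530 nm channel) was read by laser-scanning cytometry and normalized to 20 uM Triacsin C.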

Assay [9] can be described thus: Primary qHTS for small molecule stabilizers of the endoplasmic reticulum resident proteome: Secreted ER Calcium Modulated Protein (SERCaMP) assay (AID 1508630; active means well fitted curve in the direction sought with a large enough effect; an effect the other way counts as inactive or inconclusive; further: on the % scale 0 is the no-effect control and ±100 the full control effect). The settings on record: SH-SY5Y GLuc-SERCaMP (Gaussia luciferase released on ER calcium loss) secretion, thapsigargin, luminescence; series mostly up to 38.4 µM. Summed up: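 GLuc-SERCaMP-expressing SH-SY5Y cells, pretreated 16 h with compound, are challenged with thapsigargin to empty ER calcium stores; after 4 h, coelenterazine is added directly to the medium and luminescence is imaged.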

In assay [10] the target is Cytochrome P450 2C9 (Homo sapiens) (UniProt P11712). The assay can be described thus: qHTS Assay for Inhibitors and Substrates of Cytochrome P450 2C9 (AID 883; active means well fitted curve in the direction sought with a large enough effect; an effect the other way counts as inactive or inconclusive; further: nearly all actives have a fitted effect of over 60% in size; further: potency means the concentration at half of the fitted maximal effect). As to conditions: recombinant CYP2C9, luciferin-H luminescence, 60 min; series mostly up to 57.1 µM. In a few lines: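 Inhibition of CYP2C9 is scored as loss of luminescence, with 57uM sulphaphenazole defining 100% inhibition. Substrate Luciferin-H is used at 100uM, equal to its KM; enzyme at 10nM in 25mM KPO4, 60 min at 37C with NADPH regeneration.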

Assay [11] deals with Cytochrome P450 3A4 (Homo sapiens) (UniProt P08684). The assay can be described thus: qHTS Assay for Activators of Cytochrome P450 3A4 (AID 885; active means well fitted curve in the direction sought with a large enough effect; an effect the other way counts as inactive or inconclusive; further: nearly all actives have a fitted effect of over 65% in size). The settings on record: recombinant CYP3A4, Luciferin-PPXE luminescence, 60 min; series mostly up to 57.1 µM. In a few lines:
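Quantitative HTS format: compounds preincubated with 20nM human CYP3A4 and Luciferin-PPXE substrate at KM, reaction started by NADPH regeneration, stopped after 60 min, luciferase luminescence read 20 min later.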

The target of assay [12] is Cytochrome P450 2C19 (Homo sapiens) (UniProt P33261). Put plainly: qHTS Assay for Inhibitors and Substrates of Cytochrome P450 2C19 (AID 899; active means well fitted curve in the direction sought with a large enough effect; an effect the other way counts as inactive or inconclusive; further: on the % scale 0 is the no-effect control and ±100 the full control effect; nearly all actives have a fitted effect of over 60% in size). The settings on record: recombinant CYP2C19, luciferin-H EGE luminescence; series mostly up to 57.1 µM. Summed up: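 5nM enzyme + 10uM Luciferin-H EGE (=KM), 50mM KPO4; cpd pin-transferred, 10 min 37C; NADPH regen, 60 min 37C; stopped w/ luciferin detection reagent, 20 min; luminescence. Normalized to 57uM ketoconazole (AC100).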

Setting [13] is: measured here: cell count channel max response.
[14] abbreviates: measured here: lipid channel max response.

Lysosomal acid glucosylceramidase (Homo sapiens), sequence (P04062 whole entry, looked up): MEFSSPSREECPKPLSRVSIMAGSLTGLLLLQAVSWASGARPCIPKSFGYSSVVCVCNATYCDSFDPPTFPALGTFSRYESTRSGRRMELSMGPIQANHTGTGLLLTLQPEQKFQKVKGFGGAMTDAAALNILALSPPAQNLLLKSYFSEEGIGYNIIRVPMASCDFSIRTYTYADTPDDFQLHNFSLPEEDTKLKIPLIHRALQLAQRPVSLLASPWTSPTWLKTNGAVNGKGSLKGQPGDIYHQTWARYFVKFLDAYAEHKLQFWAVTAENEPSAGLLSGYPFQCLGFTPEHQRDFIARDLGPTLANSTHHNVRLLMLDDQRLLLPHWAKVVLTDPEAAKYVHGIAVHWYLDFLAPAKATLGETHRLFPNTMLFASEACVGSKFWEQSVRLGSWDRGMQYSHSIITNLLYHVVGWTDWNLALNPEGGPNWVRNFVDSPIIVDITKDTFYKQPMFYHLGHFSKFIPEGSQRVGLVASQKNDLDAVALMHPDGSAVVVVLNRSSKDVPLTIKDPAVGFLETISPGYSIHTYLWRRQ
Cytochrome P450 1A2 (Homo sapiens), sequence (P05177 whole entry, looked up): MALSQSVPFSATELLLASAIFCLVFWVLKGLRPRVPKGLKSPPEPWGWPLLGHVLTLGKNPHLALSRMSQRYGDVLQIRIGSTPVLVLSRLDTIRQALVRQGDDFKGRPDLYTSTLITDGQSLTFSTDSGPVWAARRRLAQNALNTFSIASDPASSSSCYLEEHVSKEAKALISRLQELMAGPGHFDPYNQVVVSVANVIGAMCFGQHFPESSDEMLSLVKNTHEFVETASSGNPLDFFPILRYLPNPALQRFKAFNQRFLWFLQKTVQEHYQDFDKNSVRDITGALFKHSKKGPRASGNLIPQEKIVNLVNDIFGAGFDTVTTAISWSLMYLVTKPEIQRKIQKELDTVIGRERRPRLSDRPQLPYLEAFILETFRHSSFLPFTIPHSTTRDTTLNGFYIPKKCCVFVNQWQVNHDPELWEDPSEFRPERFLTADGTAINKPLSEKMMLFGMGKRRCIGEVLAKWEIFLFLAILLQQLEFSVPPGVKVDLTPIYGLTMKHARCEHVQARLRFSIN
Glucocorticoid receptor (Homo sapiens), sequence (P04150 whole entry, looked up, the tested form may be a part): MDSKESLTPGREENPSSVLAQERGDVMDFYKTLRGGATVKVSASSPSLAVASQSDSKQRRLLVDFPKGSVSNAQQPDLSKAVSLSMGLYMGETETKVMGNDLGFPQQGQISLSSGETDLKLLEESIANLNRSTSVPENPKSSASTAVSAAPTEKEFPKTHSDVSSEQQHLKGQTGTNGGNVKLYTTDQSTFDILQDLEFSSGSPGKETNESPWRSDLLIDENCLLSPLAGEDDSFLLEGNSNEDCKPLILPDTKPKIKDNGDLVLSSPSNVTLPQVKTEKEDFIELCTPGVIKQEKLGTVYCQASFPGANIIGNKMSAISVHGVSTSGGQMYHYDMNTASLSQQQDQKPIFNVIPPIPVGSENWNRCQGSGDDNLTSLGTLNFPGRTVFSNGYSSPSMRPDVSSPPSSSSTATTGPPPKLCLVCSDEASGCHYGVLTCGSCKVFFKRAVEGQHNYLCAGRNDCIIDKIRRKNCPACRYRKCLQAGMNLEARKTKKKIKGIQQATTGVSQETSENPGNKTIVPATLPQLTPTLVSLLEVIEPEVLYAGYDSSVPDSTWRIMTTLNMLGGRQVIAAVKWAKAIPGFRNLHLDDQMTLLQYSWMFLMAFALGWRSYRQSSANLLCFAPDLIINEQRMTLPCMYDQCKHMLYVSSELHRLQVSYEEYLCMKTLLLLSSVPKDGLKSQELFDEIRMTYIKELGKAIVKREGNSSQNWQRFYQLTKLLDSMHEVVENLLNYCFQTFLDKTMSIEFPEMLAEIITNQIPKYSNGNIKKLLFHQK
3',5'-cyclic-AMP phosphodiesterase 4B (Homo sapiens), sequence (Q07343 whole entry, looked up): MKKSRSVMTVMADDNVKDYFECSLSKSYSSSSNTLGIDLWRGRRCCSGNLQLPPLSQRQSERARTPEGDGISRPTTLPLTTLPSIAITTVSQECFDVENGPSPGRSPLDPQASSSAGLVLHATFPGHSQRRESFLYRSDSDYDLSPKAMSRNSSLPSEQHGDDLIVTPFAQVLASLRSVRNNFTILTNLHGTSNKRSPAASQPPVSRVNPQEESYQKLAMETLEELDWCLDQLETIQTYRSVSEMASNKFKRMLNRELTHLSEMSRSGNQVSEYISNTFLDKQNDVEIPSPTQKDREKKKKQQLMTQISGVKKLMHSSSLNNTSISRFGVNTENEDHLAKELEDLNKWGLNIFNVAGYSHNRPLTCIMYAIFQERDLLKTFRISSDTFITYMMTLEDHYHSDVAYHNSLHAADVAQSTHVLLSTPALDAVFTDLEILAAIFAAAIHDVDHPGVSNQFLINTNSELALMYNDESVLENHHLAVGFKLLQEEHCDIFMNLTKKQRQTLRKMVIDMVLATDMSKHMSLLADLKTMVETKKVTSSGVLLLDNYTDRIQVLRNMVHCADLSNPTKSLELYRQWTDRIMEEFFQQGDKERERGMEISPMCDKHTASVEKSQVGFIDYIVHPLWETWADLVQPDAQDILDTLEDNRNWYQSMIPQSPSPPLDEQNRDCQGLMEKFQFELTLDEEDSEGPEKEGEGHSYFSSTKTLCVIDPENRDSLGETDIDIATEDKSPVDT
Cytochrome P450 3A4 (Homo sapiens), sequence (P08684 whole entry, looked up): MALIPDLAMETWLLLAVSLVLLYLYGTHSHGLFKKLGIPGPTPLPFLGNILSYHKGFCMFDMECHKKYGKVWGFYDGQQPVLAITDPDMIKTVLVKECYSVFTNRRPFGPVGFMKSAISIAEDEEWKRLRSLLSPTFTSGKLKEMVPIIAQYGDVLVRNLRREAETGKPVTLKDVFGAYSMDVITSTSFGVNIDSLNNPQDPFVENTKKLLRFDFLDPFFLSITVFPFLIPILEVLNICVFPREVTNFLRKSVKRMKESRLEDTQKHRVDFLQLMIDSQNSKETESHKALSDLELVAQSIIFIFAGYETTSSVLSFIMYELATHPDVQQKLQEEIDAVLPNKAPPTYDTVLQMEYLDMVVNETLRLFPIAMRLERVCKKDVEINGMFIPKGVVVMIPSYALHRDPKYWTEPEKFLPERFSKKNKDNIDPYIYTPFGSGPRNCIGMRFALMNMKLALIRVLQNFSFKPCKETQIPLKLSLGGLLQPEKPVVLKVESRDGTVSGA
Cytochrome P450 2C9 (Homo sapiens), sequence (P11712 whole entry, looked up): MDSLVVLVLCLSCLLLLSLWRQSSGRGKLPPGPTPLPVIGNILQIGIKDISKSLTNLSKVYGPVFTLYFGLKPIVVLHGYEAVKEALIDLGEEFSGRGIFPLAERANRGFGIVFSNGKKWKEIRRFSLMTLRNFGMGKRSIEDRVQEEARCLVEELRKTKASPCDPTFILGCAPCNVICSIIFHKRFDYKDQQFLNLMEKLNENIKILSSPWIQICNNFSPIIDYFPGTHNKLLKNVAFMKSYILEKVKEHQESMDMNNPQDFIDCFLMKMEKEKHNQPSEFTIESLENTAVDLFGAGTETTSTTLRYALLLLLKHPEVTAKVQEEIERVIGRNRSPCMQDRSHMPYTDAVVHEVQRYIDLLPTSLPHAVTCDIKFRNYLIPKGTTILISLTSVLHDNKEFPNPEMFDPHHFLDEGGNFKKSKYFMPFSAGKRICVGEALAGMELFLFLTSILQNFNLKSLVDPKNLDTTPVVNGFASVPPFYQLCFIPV
Cytochrome P450 2C19 (Homo sapiens), sequence (P33261 whole entry, looked up): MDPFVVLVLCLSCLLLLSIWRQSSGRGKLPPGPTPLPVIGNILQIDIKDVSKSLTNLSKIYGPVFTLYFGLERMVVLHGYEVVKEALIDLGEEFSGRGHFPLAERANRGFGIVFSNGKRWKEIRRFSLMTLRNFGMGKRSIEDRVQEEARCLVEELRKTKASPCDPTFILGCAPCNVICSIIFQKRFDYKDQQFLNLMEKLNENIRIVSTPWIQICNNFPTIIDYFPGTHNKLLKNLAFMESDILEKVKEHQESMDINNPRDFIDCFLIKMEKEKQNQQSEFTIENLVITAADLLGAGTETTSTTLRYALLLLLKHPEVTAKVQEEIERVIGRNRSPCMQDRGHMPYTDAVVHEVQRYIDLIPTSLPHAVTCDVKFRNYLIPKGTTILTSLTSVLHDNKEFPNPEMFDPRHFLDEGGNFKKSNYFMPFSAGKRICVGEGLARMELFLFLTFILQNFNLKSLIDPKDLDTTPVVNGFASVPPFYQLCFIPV

With `CC(C)CN1CC2(CCN(C(=O)c3cccc(F)c3)CC2)C1`, the results for the Potency in [1] and in [5] were > 11.4 µM (inactive) and > 46 µM (inactive), respectively. For the same compound, the activity change, negative = inhibition in assay [2] was 10.2% (inactive); in [8], 2.36% (inactive). Further, the Potency entry in assay [3], in assay [6] and in [7] was “inactive” throughout. The activity, negative = inhibition in assay [4] is -19.8% (inactive). Also, the figures for the max response in assay [8] (setting [13]) and in [8] (setting [14]) were 11.5% and 16.2%, respectively. In [9], the outcome was inactive.
In the case of `N#Cc1ccc(CN2CCCC3(CCN(C(=O)c4ccncc4)CC3)C2)cc1`, the Potency in [1] is > 11.4 µM (inactive); in assay [5], > 46 µM (inactive). Further, the activity change, negative = inhibition was -16.7% (inactive) in assay [2] and 2.04% (inactive) in [8]. In addition, the Potency entry in assay [3], in assay [6], in assay [7], in assay [10], in assay [11] and in assay [12] was “inactive” throughout. The activity, negative = inhibition in [4] was 1.22% (inactive). Also, the max response was found to be 4.42% in [8] (setting [13]) and 7.34% in assay [8] (setting [14]). For the same compound, the result in assay [9] was inactive.
Take `O=S(=O)(c1ccccc1)N1CCC2(CCN(Cc3nccs3)CC2)CC1`: the Potency in assay [1] was > 11.4 µM (inactive); in assay [5], > 46 µM (inactive). Further, the results for the activity change, negative = inhibition in [2] and in assay [8] were 19.1% (inactive) and 0.281% (inactive), respectively. Besides, the Potency result in assay [3], in [6] and in assay [7] was “inactive” each time. Moreover, in assay [4], the activity, negative = inhibition is -4.54% (inactive). The max response in assay [8] (setting [13]) stood at 4.88%; in assay [8] (setting [14]), 7.01%. Also, the result in assay [9] was inactive.
On to `CC(C)CN1CCC2(CC1)CCN(S(=O)(=O)c1ccccc1)CC2`, for which the Potency in assay [1] was > 11.4 µM (inactive); in [5] it was > 46 µM (inactive). Moreover, the results for the activity change, negative = inhibition in [2] and in assay [8] were -4.17% (inactive) and 2.93% (inactive), respectively. The Potency result in [3], in assay [6] and in assay [7] was “inactive” throughout. The activity, negative = inhibition in assay [4] is -1.58% (inactive). Also, the max response in [8] (setting [13]) is -0.0585%; in assay [8] (setting [14]), 3.86%. In assay [9], the outcome was inactive.
On to `O=C(Oc1ccccc1)N1CCC2(CC1)CCN(c1ccncc1)CC2`, for which the Potency in assay [1] was > 11.4 µM (inactive); in [5] it was > 46 µM (inactive). Moreover, the activity change, negative = inhibition is 9.96% (inactive) in assay [2] and 1.8% (inactive) in [8]. For the same compound, the Potency entry in assay [3], in [6] and in [7] was “inactive” each time. Moreover, the activity, negative = inhibition in [4] was 16.5% (inactive). Further, the results for the max response in [8] (setting [13]) and in assay [8] (setting [14]) were -5.74% and -3.08%, respectively. Further, in assay [9], the result was inactive.
Take `N#Cc1ccc(CN2CCC3(CC2)CCN(C(=O)c2cc(C(F)(F)F)cc(C(F)(F)F)c2)CC3)cc1`: the figures for the Potency in assay [1] and in [5] were > 11.4 µM (inactive) and > 46 µM (inactive), respectively. Besides, the results for the activity change, negative = inhibition in assay [2] and in assay [8] were 7.04% (inactive) and 1.9% (inactive), respectively. The Potency entry in assay [3], in [6] and in assay [7] was “inactive” in each case. Further, in [4], the activity, negative = inhibition is 3.33% (inactive). Further, the max response in assay [8] (setting [13]) turned out to be 7.25%; in assay [8] (setting [14]), 11%. Moreover, in [9], the outcome was inactive.
For the compound `CC(=O)N1CCC2(CCN(Cc3ccccc3)CC2)CC1`, the Potency is > 11.4 µM (inactive) in assay [1] and > 46 µM (inactive) in [5]. The activity change, negative = inhibition was -7.18% (inactive) in assay [2] and -3.2% (inactive) in assay [8]. Moreover, the Potency entry in assay [3], in [6] and in assay [7] was “inactive” throughout. The activity, negative = inhibition in assay [4] is -5.27% (inactive). In addition, the max response was -4.28% in [8] (setting [13]) and -4.62% in [8] (setting [14]). The outcome in assay [9] was inactive.
Consider `O=C(c1ccco1)N1CCC2(CCN(Cc3ccncc3)CC2)CC1`, for which the Potency was > 11.4 µM (inactive) in assay [1], 20 µM (active) in [3], > 46 µM (inactive) in assay [5] and 7.94 µM (active) in assay [10]. For the same compound, the activity change, negative = inhibition in [2] is 1.28% (inactive); in assay [8], 6.5% (inactive). In assay [4], the activity, negative = inhibition is -11.4% (inactive). The Potency result in [6], in [7] and in assay [11] was “inactive” throughout. The values for the max response in [8] (setting [13]) and in assay [8] (setting [14]) were 12.7% and 20.5%, respectively. The outcome in assay [9] was inactive.
